Test results as given in PubChem BioAssay AID652128 (Broad Institute, 2013).
The list shows a part of the results. Results filed as inconclusive are left out. The source made the active and inactive calls.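 How the source made its calls: active means fitted half-maximal concentration for signal loss at or below twice the highest dose tested, in every separate run (actives reach about 64 µM in these data); inconclusive means runs disagree, or flat partial signal loss, or poor fit; inactive means the rest.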

Experiment: DNA binders displacing acridine orange – biochemical, fluorescence polarization, cherry-pick, artefact control for RAD52 inhibitor project, dose response (AID 652128)
Conditions: Salmon sperm DNA/acridine orange FP displacement, DNA binding

Row | SMILES | outcome | AC50
1 | COc1ccc2c(c1O)-c1cccc3c1[C@@H](C2)N(C)CC3 | inactive | 
2 | CCCCCCCCCCCCn1ccc(=N)cc1 | inactive | 
3 | CC1=CC(=Cc2sc3ccccc3[n+]2C)C=C(C)O1 | inactive | 
4 | C[N+]1(C)CCOC(O)(c2ccc(-c3ccc(C4(O)C[N+](C)(C)CCO4)cc3)cc2)C1 (stereo not given) | inactive | 
5 | CCOc1cccc(=NC2CCCCC2)c2c(C)[nH]c(C)c12 |  | 36 µM (active)
